# GPR151 activ: human GPR151 activation; Q8TDV0; 1% of 650,000 active; AID 1508602; activation, % at 11.2 µM; PathHunter beta-arrestin GPR151 cells, luminescence; in the data active means activation above about 4.9%;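 further: 0% = median of compound wells and 100% = cells with positive control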
# MITF primary: inhibitors of human MITF; O75030; AlphaScreen MITF homodimerization, bead proximity signal; inhibition, % at 2.6 µM; 0.91% of 650,000 active; AID 1259374; in the data active means inhibition above about 50%;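 further: 0% = vehicle wells with protein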
# TEAD-YAP block: TEAD-YAP interaction inhibition | HEK-TIYL cells, TEAD-Gal4/YAP UAS-luciferase luminescence | inhibition, % at 9.12 µM | 1.4% of 640,000 active; in the data active means inhibition above about 32%;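 further: 0% = median of test compound wells and 100% = reference inhibitor wells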
# FBW7 activator: activators of human E3 ligase FBW7. Q969H0. AlphaScreen FBW7–phospho-cyclin E peptide binding, activator screen. normalized activity (activation), % at 26.1 µM. 0.13% of 650,000 active. AID 1259310; in the data active means normalized activity above about 1.9%;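 further: purified mutant Fbw7 with reduced substrate affinity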
# Target sequence (Q969H0 whole entry, looked up): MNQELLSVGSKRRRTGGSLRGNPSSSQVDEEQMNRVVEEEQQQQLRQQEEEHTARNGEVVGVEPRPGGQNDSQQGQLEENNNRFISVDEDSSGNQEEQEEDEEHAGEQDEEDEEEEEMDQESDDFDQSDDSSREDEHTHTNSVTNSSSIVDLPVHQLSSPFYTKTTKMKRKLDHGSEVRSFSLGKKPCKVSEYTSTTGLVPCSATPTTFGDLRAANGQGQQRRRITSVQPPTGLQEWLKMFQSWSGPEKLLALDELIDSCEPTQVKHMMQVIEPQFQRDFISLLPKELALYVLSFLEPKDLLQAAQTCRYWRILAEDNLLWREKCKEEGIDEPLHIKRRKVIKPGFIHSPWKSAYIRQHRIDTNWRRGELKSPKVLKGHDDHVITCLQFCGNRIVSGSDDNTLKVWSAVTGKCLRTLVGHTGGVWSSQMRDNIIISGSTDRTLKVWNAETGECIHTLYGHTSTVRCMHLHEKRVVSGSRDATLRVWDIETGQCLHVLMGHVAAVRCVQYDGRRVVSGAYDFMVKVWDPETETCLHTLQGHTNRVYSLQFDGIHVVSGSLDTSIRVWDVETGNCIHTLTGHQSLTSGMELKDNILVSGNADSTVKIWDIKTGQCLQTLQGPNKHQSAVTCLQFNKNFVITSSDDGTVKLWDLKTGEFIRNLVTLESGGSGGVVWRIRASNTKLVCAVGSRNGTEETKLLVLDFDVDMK
# * marks the source's active call; other numbers are inactive results. This is a sample that favours compounds with a hit; in the whole collection about 3.4% have one here.
SMILES,GPR151 activ,MITF primary,TEAD-YAP block,FBW7 activator
COC(=O)c1c(NC(=O)c2ccccc2C)sc2c1CCC(C)C2 (stereo not drawn),-1.7,10.5,2.5,0.2
COc1ccc(-c2nc(N)c3ncn(-c4ccsc4)c3n2)cc1,0.0,5.7,36.3*,0.1
COC(=O)C(Cc1ccccc1)NC(=O)C(Cc1ccccc1)NC(=O)OCc1ccccc1 (stereo not drawn),0.8,-6.0,1.2,-0.1
CCOC(=O)c1ccccc1NC(=O)CN1C(=O)C(C)N(c2ccc(C)cc2)C1=O (stereo not drawn),0.2,7.1,45.8*,0.0
O=C(N/N=C/c1cc(Br)ccc1O)c1ccc(F)cc1,1.3,11.7,76.3*,-0.1
CCOc1cc2[nH]c(=O)n(CCC(=O)NCCOC)c(=O)c2cc1OCC,-0.2,13.7,0.6,0.1
FC(F)(F)c1cc(-c2cnn3c(NC4CCCNC4)ccnc23)cc(C(F)(F)F)c1 (stereo not drawn),2.0,-15.8,2.3,0.2
Cc1ccc2nc(-c3cccc(N)c3)oc2c1,-10.4,19.8,46.5*,0.7
CCc1ccccc1NC(=O)c1ccc(NCc2ccc(OC)cc2)c([N+](=O)[O-])c1,0.4,1.5,57.2*,-0.1
CCCCCc1nnc(NC(=O)C2CCCO2)s1 (stereo not drawn),-0.9,-8.1,-51.8,-0.1
CC(C)N(CCNc1nc(Nc2nc3ccccc3n2C)nc2c1ncn2C(C)C)C(C)C,0.5,-6.7,42.9*,-0.3
N#Cc1ccc(C(=O)Nc2ccc3oc(=O)ccc3c2)c(F)c1,4.2,-1.3,15.6,0.1
CCOC(=O)C1=C(C)NC(SC)=C(C#N)C1CC(C)C (stereo not drawn),-0.2,2.1,38.1*,0.1
CC(=O)Nc1ccc(S(=O)(=O)N2CCC(C)CC2)cc1,0.2,4.8,2.8,-0.2
Cc1cc(C)c(C(=O)N2CCC(=O)N(Cc3cn4cccc(C)c4n3)CC2)[nH]1,2.7,-0.5,-7.1,0.1
CCOc1c(C)cnc2c1c(=O)n(CC(=O)OC)c(=O)n2C,1.2,12.7,6.2,0.1
Cc1ccc(C)n1-c1cc(Cl)ccc1C(=O)O,1.7,81.4*,-0.3,-1.1
COc1ccc(OC)c(C2C(C#N)=C(N)N(N(C)C)C3=C2C(=O)CC(c2ccccc2)C3)c1 (stereo not drawn),-0.6,6.0,57.1*,0.0
COc1ccccc1CNC(=O)Cn1c(C)cc2ccccc2c1=O,-1.1,-2.5,3.3,0.0
Cc1ccc2oc(-c3cc(N)ccc3Cl)nc2c1,-4.0,1.6,-45.8,-0.2
O=C(Nc1cccc(-c2cc3ccccc3oc2=O)c1)c1cc(Br)ccc1Cl,0.3,1.2,8.9,0.0
COCCCNC(=O)c1ccc2c(c1)nc(C)n2-c1cc(C)ccc1OC,1.2,-12.1,55.6*,0.1
COc1ccc2cc3c(N)nn(C(=O)c4ccc(F)cc4)c3nc2c1,0.7,11.3,35.7*,0.0
COc1cc(C)ccc1OCCCN1CC(C)OC(C)C1 (stereo not drawn),0.2,45.2,-11.1,0.1
O=C(/C=C/c1ccc(Cl)cc1)Nc1nnc(C(F)(F)F)s1,0.7,-2.7,-6.3,-0.1
SMILES,GPR151 activ,MITF primary,TEAD-YAP block,FBW7 activator
COc1ccc(CCNc2nc(-c3ccccc3)nc3c2ncn3-c2ccsc2)cc1,1.1,11.6,-1.9,0.2
CN1C(=O)C2ON(c3ccc(Cl)cc3)C(c3ccccc3)C2C1=O (stereo not drawn),-0.9,5.6,11.1,0.3
O=C(CCl)N=c1sccn1Cc1ccccc1Cl,-2.3,10.6,38.9*,0.2
C=CCn1c(Br)nc2c1c(=O)[nH]c(=O)n2C,1.3,4.7,-1.4,0.1
CS(=O)(=O)c1ccc(C(=O)COC(=O)C(c2ccccc2)c2ccccc2)cc1,-0.4,-0.4,9.8,0.0
CCC(C)NC(=O)c1ccc(CNS(=O)(=O)c2ccc3c(c2)C(C)(C)C(=O)N3C)cc1 (stereo not drawn),-2.5,4.6,1.1,0.1
COc1ccc(-c2nc(NCCc3ccc(O)cc3)c3ncn(C(C)C)c3n2)cc1,-1.1,18.1,61.4*,0.3
CCOc1ccc(NC(=O)CC2Sc3ccccc3NC2=O)c([N+](=O)[O-])c1 (stereo not drawn),-1.1,-11.4,52.4*,0.0
CC(C)c1ccc(/C=C/c2cc(=O)n3ccsc3n2)cc1,-1.1,-5.5,5.1,0.1
O=C(Nc1cnn(CC(=O)N2CCCC(OCc3ccccn3)C2)c1)c1ccco1 (stereo not drawn),-1.0,12.1,0.3,0.2
Cc1ccc(NC(=O)Cc2nc(CN(C)CC(=O)Nc3ccc(C)cc3)cs2)cc1,1.2,14.8,-0.1,-0.1
CN(C)CCOc1cc(-c2cn[nH]c2)ccc1N,-1.8,54.0*,0.0,-1.0
COC(=O)CCC(=O)Nc1cccc(C(=O)Nc2cccc(Cl)c2)c1,-0.1,9.1,-27.3,0.1
COc1cc(OC)cc(C(=O)N2N=C(C)CC2(O)C(F)(F)F)c1 (stereo not drawn),-1.2,-13.9,50.0*,-0.1
COc1ccc(/C=C2/C(=O)ON=C2c2ccccc2)cc1OC,2.0,64.9*,-25.9,-0.7
C=C(C)CN1C(=O)NC(CC)(C2CCN(CC3=CC[C@H]4C[C@@H]3C4(C)C)CC2)C1=O (stereo partly drawn),1.6,10.7,43.1*,0.4
Nc1cc(=O)[nH]c(SCC(=O)Nc2c(Cl)cccc2Cl)n1,0.5,8.6,3.7,0.0
O=C1NC2(CCN(C(=O)c3cccc4cccnc34)CC2)Oc2ccccc21,-0.2,-2.0,-7.5,22.6*
CN(C)S(=O)(=O)c1cccc(C(=O)Nc2cccc(O)c2)c1,0.3,-9.8,57.6*,-0.1
CC(=O)c1c(C)[nH]c(C(=O)CSc2nnc(NCc3ccccc3)s2)c1C,-0.4,-3.0,42.0*,-0.1
CN(C)CCN(Cc1ccccc1)C(=O)[C@H](N)Cc1cccc(-c2cn[nH]c2)c1,1.7,-7.0,-3.3,0.1
COC(=O)CSC1=C(C#N)C(c2ccc(Cl)cc2)CC(=O)N1 (stereo not drawn),-0.9,4.9,-8.7,-0.1
CCSc1nc2sccn2c(=O)c1C(=O)Nc1cc(-c2ccccc2)nn1C,1.1,5.8,-1.4,-0.5
COc1cccc(/C=C2\Oc3ccc(O)cc3C2=O)c1O,-7.8,3.4,96.7*,0.0
Cc1cc(F)ccc1S(=O)(=O)N1CCOCC1,-1.5,-3.6,-13.2,0.0
SMILES,GPR151 activ,MITF primary,TEAD-YAP block,FBW7 activator
CCc1ccc(S(=O)(=O)Nc2ccc3oc(C)c(C(=O)OC)c3c2)cc1,3.3,-5.3,60.1*,-0.2
CC(=O)Nc1ccc(-n2c(C)ccc2C)c(C(=O)O)c1,1.2,57.4*,2.3,-1.3
Clc1ccc(OCCN2CCNCC2)cc1,-0.4,14.5,9.6,0.4
CCN(CC)c1ccc(C2C(C(=O)OC(C)C)=C(C)NC3=C2C(=O)CC(c2ccccc2)C3)cc1 (stereo not drawn),-1.6,29.7,2.8,0.4
CC(=O)c1ccc(OCC(=O)NCC2Cc3c(F)ccc(-c4ccncc4)c3O2)cc1 (stereo not drawn),3.6,-0.4,32.8*,0.2
O=Cc1cccc(-c2ccc(N3CCOCC3)nc2)c1,-3.0,6.6,47.1*,-0.3
CN(C)CCC(=O)N1c2ccccc2Sc2ccc(Cl)cc21,-1.1,4.8,-12.3,0.3
NC(=O)c1nn2c(c1Br)NC(c1ccccc1)CC2C(F)(F)F (stereo not drawn),-1.0,-10.7,2.4,0.2
Cn1c(Nc2nc(NCCCN3CCCC3=O)c3ncn(-c4ccccc4)c3n2)nc2ccccc21,-0.4,6.3,39.4*,0.0

# Compound activity as filed in PubChem BioAssay.
